Our source for the PBM binding z-score values is the supplement of paper PMC6555819.

Common to all, as to assay: PBM binding z-score (relative to random genomic background probes); higher = stronger binding; sequences stand for … in GC…GCGATTGACAGCGTAGAATGAAGG
The subject of assay [1] is RARb homodimer (NR concentration 270 nM). The method in brief: (§1)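 Ligand-free nuclear receptor dimers were applied to custom Agilent 4×180K protein-binding microarrays whose double-stranded probes carried direct-repeat seeds, single-nucleotide variants, half-site ablations and random human genomic background sequences in 34-nt variable regions. Incubation lasted 1 h. Binding z-scores were computed against the random background probes from regression-normalized fluorescence.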

For assay [2], the system named is RARg:RXRa (NR concentration 270 nM, RXRa partner concentration 90 nM). Put shortly:
as §1

The test system of assay [3] is RARg homodimer (NR concentration 270 nM). Put shortly: as §1
Assay [4] concerns RXRa DBDmut IVT, anti-RXR (DBD mutation: RXRa K156A/R161A, NR concentration 90 nM). Put shortly:
as §1

Assay [5] concerns RXRa homodimer (NR concentration 180 nM). Put shortly:
as §1

For assay [6], the system named is THRa:RXRa (NR concentration 90 nM, RXRa partner concentration 90 nM). The method in brief: as §1
For assay [7], the system named is THRa homodimer (NR concentration 90 nM). Put shortly: as §1
Assay [8] relates to VDR homodimer (NR concentration 270 nM). Put shortly: as §1

For CGAACTAGGTCATTGAGAGGACAGTGAATAGTAA, the PBM binding z-score in assay [1] was 3.22; in assay [2], 5.93; in assay [3], 4.96; in assay [4], 2.07; in assay [5] it was 3.22; in assay [6], 3.42. Moreover, the values for the PBM binding z-score in assay [7] and in assay [8] were 1.08 and 1.56, respectively.

As to CCTACTGGGCCACGAAAGGTCAGTGATTCAGTGA, the PBM binding z-score in assay [1] was 3.87; in assay [2], 3.69; in assay [3] it was 4.04; in assay [4] it was -0.37; in assay [5], 3.1; in assay [6], 3.1. Further, the figures for the PBM binding z-score in assay [7] and in assay [8] were 0.0818 and 0.0755, respectively.

Regarding TCTATTAGTTGAAGGGCAACCTACGAGTCCGTTT, the PBM binding z-score was determined as 1.2 in assay [1]; 0.698 in assay [2]; 0.806 in assay [3]; 1.51 in assay [4]; 0.858 in assay [5]; 0.233 in assay [6]. Moreover, the PBM binding z-score in assay [7] was -0.0206; in assay [8] it was 1.42.

On to AGTCAAAGTTCCTCTAGGTAACGTAAGATATGCT, for which the PBM binding z-score in assay [1] is -0.0173; in assay [2], 0.433; in assay [3] it was 0.491; in assay [4] it was 0.711; in assay [5] it was 0.183; in assay [6], 1.23. Besides, the PBM binding z-score in assay [7] is -0.0927; in assay [8] it was 0.297.

Regarding GCAGACAGGTGAAGCGCAGGTAACTCAGGGTGGC, the PBM binding z-score was -0.151 in assay [1]; 0.302 in assay [2]; 0.0246 in assay [3]; -0.801 in assay [4]; 0.395 in assay [5]; 0.73 in assay [6]. Besides, the PBM binding z-score in assay [7] is -0.688; in assay [8], -0.755.

On to ACTAGTTGGTCAGATGAGGTCACACACAATTCGG, for which the PBM binding z-score in assay [1] is 4.39; in assay [2], 3.94; in assay [3] it was 3.9; in assay [4], 1.44; in assay [5] it was 4.3; in assay [6], 4.8. In addition, the PBM binding z-score in assay [7] was found to be 4.95; in assay [8] it was 4.21.

In the case of ATATGTAGGTTATCGGATCATTCAGTTTGCGCAT, the PBM binding z-score amounted to 0.853 in assay [1]; 0.837 in assay [2]; 0.866 in assay [3]; 0.702 in assay [4]; 1.12 in assay [5]; 0.794 in assay [6]. Besides, the PBM binding z-score is 0.624 in assay [7] and 0.764 in assay [8].
